Screens (PubChem)
Shiga toxin inh – A qHTS for Small Molecule Inhibitors of Shiga Toxin | Vero cells, Shiga toxin protein synthesis inhibition reporter | inhibition, % at 38.7 µM | 290,000 tested, 9.2% active; in the data active = inhibition mostly above about 28%, no sharp cut-off; inactive = mostly below about 43%; note: 0% is about no effect
Cycloheximide cs – Cycloheximide Counterscreen for Small Molecule Inhibitors of Shiga Toxin | cell reporter, cycloheximide protein synthesis inhibition counterscreen | max response, % | 300,000 tested, 12% active | AID 2314, 2010; in the data active = max response mostly above about 13%, no sharp cut-off; inactive = mostly below about 14%; note: read at 38.3 µM for the half of the compounds with a filed dose; 0% is about no effect
Giardia FBPA inh-1 – qHTS Assay for Inhibitors of Fructose-1,6-bisphosphate Aldolase from Giardia Lamblia. purified Giardia FBPA. 290,000 tested, 0.71% active. Potency, µM (highest dose often 59.6 µM), without a hit: at the top dose activity, negative = inhibition, actives largely listed as inhibitors. A8B2U2; note: potency is the fitted concentration of half-maximal effect; % is set by controls: 0 for no effect and ±100 for the full control effect; nearly all actives have a fitted effect of over 55% in size
Target sequence (A8B2U2 whole entry, looked up): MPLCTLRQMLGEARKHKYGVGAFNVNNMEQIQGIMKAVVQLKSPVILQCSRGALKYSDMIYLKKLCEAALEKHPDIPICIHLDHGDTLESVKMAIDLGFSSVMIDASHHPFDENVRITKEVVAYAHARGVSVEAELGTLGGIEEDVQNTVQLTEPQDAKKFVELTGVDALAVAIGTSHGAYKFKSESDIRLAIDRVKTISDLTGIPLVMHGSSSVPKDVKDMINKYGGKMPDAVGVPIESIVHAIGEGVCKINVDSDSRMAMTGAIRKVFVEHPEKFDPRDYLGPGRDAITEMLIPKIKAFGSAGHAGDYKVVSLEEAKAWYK
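40 nM FBPA preincubated 10 min at RT with compound (up to 57.5 uM final), then substrate plus GAPDH/TPI/NAD/arsenate coupling and diaphorase/resazurin added. Fluorescence read after 20 min at RT, 525/598 nm.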
NS1 inh – qHTS Assay for Inhibitors of Influenza NS1 Protein Function; 270,000 tested, 0.4% active; Potency, µM (top dose mostly 46.1 µM), inactives show top-dose activity, positive = more growth; calls by dose curve; note: potency is the fitted concentration of half-maximal effect; actives are rising curves; nearly all actives have a fitted effect of over 50% in size
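S. cerevisiae expressing influenza A NS1, grown in glucose, washed, then diluted 1:100 into pH 6.0 -URA galactose medium with 23 nl compound. Growth recovery read as OD600; NS1-free strain serves as control.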
LmPK inh – qHTS Assay for Inhibitors of Leishmania Mexicana Pyruvate Kinase (LmPK); 290,000 tested, 0.37% active; Potency, µM (doses to about 57.5 µM), inactives show at the top dose activity change, negative = inhibition, usual class: inhibitors; purified LmPK, Kinase-Glo ATP luminescence, 1 h; Q27686; AID 1721, 2009; note: potency is the fitted concentration of half-maximal effect; % is set by controls: 0 for no effect and ±100 for the full control effect
Target sequence (Q27686 whole entry, looked up): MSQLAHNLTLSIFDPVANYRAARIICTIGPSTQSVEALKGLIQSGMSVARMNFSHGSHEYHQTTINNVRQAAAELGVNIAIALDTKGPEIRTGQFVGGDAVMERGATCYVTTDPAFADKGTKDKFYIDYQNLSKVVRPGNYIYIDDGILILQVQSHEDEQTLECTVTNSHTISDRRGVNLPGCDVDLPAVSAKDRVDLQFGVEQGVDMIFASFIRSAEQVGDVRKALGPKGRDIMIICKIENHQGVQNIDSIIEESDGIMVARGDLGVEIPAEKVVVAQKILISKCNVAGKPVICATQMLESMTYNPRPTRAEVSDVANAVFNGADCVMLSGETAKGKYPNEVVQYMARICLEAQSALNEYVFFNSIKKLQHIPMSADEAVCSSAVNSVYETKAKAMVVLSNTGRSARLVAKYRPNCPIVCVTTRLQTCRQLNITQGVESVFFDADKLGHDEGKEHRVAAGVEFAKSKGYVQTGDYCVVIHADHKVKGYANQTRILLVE
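Kinase-Glo luminescence read after 1 h RT reaction of 0.1 nM LmPK with 0.5 mM PEP and 0.1 mM ADP. Activity scaled between uninhibited and enzyme-free controls.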
Giardia growth – qHTS Assay for Inhibitors of Fructose-1,6-bisphosphate Aldolase from Giardia Lamblia: Giardia lamblia growth inhibition; shares compounds with Giardia FBPA inh-1; Giardia lamblia trophozoite growth inhibition; Potency, µM (highest dose often 57.5 µM), for the others: at the top dose activity change, negative = inhibition, most hits filed as inhibitors; 1,500 tested, 5% active; AID 2785, 2010;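 note: potency is the fitted concentration of half-maximal effect; trophozoites exposed to compound for 48 h at 37 °C; % is set by controls: 0 for no effect and ±100 for the full control effect; nearly all actives have a fitted effect of over 70% in size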
Mammalian tox – qHTS Assay for Inhibitors of Fructose-1,6-bisphosphate Aldolase from Giardia Lamblia: Mammalian cellular toxicity; shares compounds with Giardia FBPA inh-1; mammalian cell viability counter-screen, qHTS; Potency, µM (series often up to 57.5 µM), for inactives: top-dose viability change, negative = toxicity, actives largely listed as inhibitors; 1,500 tested, 4% active; AID 2786, 2010;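 note: Chinese hamster ovary cells used as mammalian cytotoxicity surrogate; viability measured as cellular ATP by luminescence; potency is the fitted concentration of half-maximal effect; compound exposure lasted 48 h before reading; % is set by controls: 0 for no effect and ±100 for the full control effect; nearly all actives have a fitted effect of over 60% in size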
Giardia FBPA inh-2 – qHTS Assay for Inhibitors of Fructose-1,6-bisphosphate Aldolase from Giardia Lamblia: Primary screen confirmation | shares compounds with Giardia FBPA inh-1 | purified Giardia aldolase enzyme activity, qHTS | Potency, µM (highest dose often 57.5 µM), inactives show at the top dose activity change, negative = inhibition, usual class: inhibitors | 1,500 tested, 5% active; note: potency is the fitted concentration of half-maximal effect; % is set by controls: 0 for no effect and ±100 for the full control effect; nearly all actives have a fitted effect of over 45% in size
Rabbit FBPA inh – qHTS Assay for Inhibitors of Fructose-1,6-bisphosphate Aldolase from Giardia Lamblia: Rabbit FBPA Selectivity | Potency, µM (highest dose often 57.5 µM), without a hit: at the highest dose activity, negative = inhibition, most hits filed as inhibitors | Rabbit muscle FBPA enzyme inhibition, selectivity counter-screen | 1,500 tested, 4% active | shares compounds with Giardia FBPA inh-1; note: potency is the fitted concentration of half-maximal effect; % is set by controls: 0 for no effect and ±100 for the full control effect; nearly all actives have a fitted effect of over 60% in size
GAPDH counter – qHTS Assay for Inhibitors of Fructose-1,6-bisphosphate Aldolase from Giardia Lamblia: Coupling assay counterscreen confirmation | GAPDH coupling enzyme counterscreen, biochemical, qHTS | 1,500 tested, 6% active | shares compounds with Giardia FBPA inh-1 | Potency, µM (top dose mostly 57.5 µM), for the others: at the highest dose activity change, negative = inhibition, hits mostly inhibitors; note: potency is the fitted concentration of half-maximal effect; % is set by controls: 0 for no effect and ±100 for the full control effect; nearly all actives have a fitted effect of over 55% in size
* marks the source's active call; other numbers are inactive results; i = inactive; ? = inconclusive; nt = not tested or not shown; [ ] = dose if it differs, or a comment. Only some compounds are listed: those with a hit (about 14% of all), similar ones and a draw of the others. Unless noted, calls come from the whole dose curve; as a rule, active = well fitted curve in the direction sought with a large enough effect; inconclusive = small, poorly fitted or top-dose-only effect, or another doubt; inactive = no such curve, though single readings can be large; an effect the other way counts as inactive or inconclusive.

SMILES	Shiga toxin inh	Cycloheximide cs	Giardia FBPA inh-1	NS1 inh	LmPK inh	Giardia growth	Mammalian tox	Giardia FBPA inh-2	Rabbit FBPA inh	GAPDH counter
N#Cc1ccc2c(c1)C[C@]1(CCCCN3C(=O)c4ccccc4C3=O)OC3=C(C(=O)OC4(CCCCC4)C3)C2O1	i	-1	2%[12.9 µM]	-5%	2%[11.5 µM]	nt	nt	nt	nt	nt
Cc1nc(-c2nc(CC(=O)NNC(=O)c3ccc(Cl)cc3)cs2)cs1	-3	-2	2%	2%	-2%	nt	nt	nt	nt	nt
c1ccc(Cn2ncc3c(NCc4ccco4)ncnc32)cc1	2	-2	4%	-6%	1%	nt	nt	nt	nt	nt
Cc1[nH]n(-c2ccccc2)c(=S)c1C=Nc1ccc([N+](=O)[O-])cc1	-10	-2	4.5µM*	2%	-26%	-1%[38.3 µM]	-8%	-23%	35µM*	?
CCOC(=O)C1CCCN(CC(=O)c2ccc(F)cc2)C1 (centres undefined)	4	-1	16µM*	-8%	0%	5%	5%	4%	5%	17%
Cc1c(C(=O)NC(=S)NCc2cccnc2)cccc1[N+](=O)[O-]	-2	-2	nt	-5%	-3%	nt	nt	nt	nt	nt
COc1ccc(Br)cc1CN1CCN(C(=O)c2ccco2)CC1	-5	0	28µM*	-1%	1%	?	-7%	2%	0%	-4%
COc1ccc(/C=N/NC2=NS(=O)(=O)c3ccccc32)cc1	6	-1	4.5µM*	5%	-3%	-7%[10.4 µM]	5%	9%	16%	6%
CSc1ccccc1OCc1cc(C(=O)NCCn2ccnc2C)no1	40	2	7%	7%	0%	nt	nt	nt	nt	nt
Cc1nnc(NC(=O)CN2CCN(Cc3ccccc3)CC2)s1	-10	-1	6.3µM*	7%	0%	14%[10.4 µM]	6%	3%	14%	0%
CC(=O)N1CCC(N(CCN2CCOCC2)C(=S)Nc2ccc(C)cc2)CC1	2	-6	7.1µM*	nt	7%	-19%[38.3 µM]	-13%	2%	12%	5%
C[N+](C)(C)/N=C\c1ccc(O)c(O)c1	nt	nt	nt	-3%	nt	nt	nt	nt	nt	nt
Cc1ccc(C2=NC(=O)/C(=C/c3cc(O)c(O)c(Br)c3)S2)cc1	37	7	16µM*	nt	-19%	7%[10.4 µM]	-18%	-15%	-9%	10%
COc1cc(OC)c(NC2=CC(=O)C(=O)c3ccccc32)cc1Cl	4	10	?	-3%	-1%	22µM*	21µM*	12µM*	13µM*	15µM*
CC1=CCc2c(cc3oc(C)cc(=O)c3c2O)OC1	nt	nt	4%	nt	nt	nt	nt	nt	nt	nt
CN1CCN(CCC(=O)N2c3ccccc3Sc3ccc(Cl)cc32)CC1	-4	-1	1%	7%	2%	nt	nt	nt	nt	nt
COc1ccc(OC)c(S(=O)(=O)NNC(=S)Nc2ccc3c(c2)OCO3)c1	29	10	8.9µM*	4%	0%	9%[38.3 µM]	-1%	-16%	-10%	-17%
COc1ccccc1-c1n[nH]c(=S)n1N	28	-3	16µM*	nt	1%	12%	-10%	4%	6%	8%
CCCCCc1ccc(-c2cn(Cc3ccc(C(=O)c4ccccc4)cc3)nn2)cc1	9	-4	9%	-8%	-1%	nt	nt	nt	nt	nt
CCOC(=O)C1(CCCc2ccccc2)CCN(C(=O)C2=C(C)OCCO2)CC1	13	0	0%	-11%	3%	nt	nt	nt	nt	nt
Cc1ccc(NC(=O)CSc2nnc(-c3ccco3)c(-c3ccco3)n2)cc1	1	15	?	-5%	4%	nt	nt	nt	nt	nt
Nc1ccc(N2CCCCC2)c(S(=O)(=O)Nc2ccccc2Cl)c1	18	6	16µM*	7%	2%	29%	-9%	-7%	5%	-11%
CC(C)(C)c1ccc(C(=O)CCCSC2=C(C#N)C(c3ccco3)C3=C(CCCC3=O)N2)cc1 (centres undefined)	-2	4	-10%	?	3%	nt	nt	nt	nt	nt
CC1CCN(S(=O)(=O)N2CCC(C(=O)NCc3cccnc3)CC2)CC1	-4	-1	6%	-5%	0%	nt	nt	nt	nt	nt
Cc1nnc(NC(=O)CN2CCN(Cc3ccc(F)cc3Cl)CC2)s1	-4	-1	3.2µM*	14%	-4%	23%	-11%	6%	6%	17%
SMILES	Shiga toxin inh	Cycloheximide cs	Giardia FBPA inh-1	NS1 inh	LmPK inh	Giardia growth	Mammalian tox	Giardia FBPA inh-2	Rabbit FBPA inh	GAPDH counter
Cc1nccn1CC1CCc2c(c3ccccc3n2C)C1=O (centres undefined)	-5	6	20µM*	-5%	-14%	11%[10.4 µM]	-1%	5%	4%	16%
Cc1ccc(NC(=O)CN(C)CC(=O)Nc2cccc(F)c2)cc1S(=O)(=O)N1CCCCCC1	14	6	16µM*	0%	-10%	-5%	-4%	1%	-4%	-3%
CC(=O)Nc1cccc(/C(C)=N/NC(N)=S)c1	-9	8	18µM*	nt	-4%	14%	-20%	7%	3%	7%
COc1cc(OC)c(C2CC(=O)N3CN(C)CSC3=C2C#N)cc1OC (centres undefined)	-8	-1	0.56µM*	-50%	?	6%[38.3 µM]	-11%	?	-27%	?
O=C(O)/C(=C\c1ccncc1)c1cccc2ccccc12	nt	nt	nt	0%	nt	nt	nt	nt	nt	nt
COc1ccccc1CSc1nc2c(c(=O)n(C)c(=O)n2C)n1C	-8	-1	-1%	-2%	-6%	nt	nt	nt	nt	nt
CCOC(=O)CN1C(=O)/C(=C2\SC(=S)N(NC(=O)c3cccnc3)C2=O)c2ccccc21	-3	1	14µM*	2%	0%	6.3µM*	15%	-24%	-16%	?
CCCCCCCCCCCCCC(=O)N[C@H](C)[C@@H](O)c1ccccc1	nt	nt	-2%	nt	nt	nt	nt	nt	nt	nt
Cc1ccc(CNC(=O)CSc2nc3ccccc3[nH]2)cc1	14	15*	13µM*	16%	2%	39%	3%	4%	8%	-9%
COc1cccc(Cn2c(=O)c(-c3cn(C)c4ccccc34)nc3cnc(OC)nc32)c1	nt	nt	5%	nt	nt	nt	nt	nt	nt	nt
